A short description of test [1]: Stat Signaling Pathway (AID 446; active = well fitted curve in either direction with a large enough effect, not every such curve was filed as active;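 also: ME-180 cervical cancer cells given 40 pM IL-6 alongside compound; SIE-controlled beta-lactamase reporter measured as 460/530 nm FRET emission ratio; % is scaled to controls: 0 for no effect and ±100 for the full control effect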). The settings on record: ME-180 SIE beta-lactamase reporter, IL-6 stimulated, 5 h. In outline: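 ME-180 SIE-bla cells; overnight plating; cpd + IL-6 40 pM, 5 h, 37 C; LiveBLAzer 2.5 h RT; 460/530 nm emission ratio. Normalized to 300 pM IL-6 and 125 nM JAK inhibitor controls.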
The target of test [2] is Glucocorticoid receptor (Homo sapiens) (UniProt P04150). The test is described as follows: GR-GFP Redistribution (AID 450;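 active = compounds whose dose series gives a full or clear partial fitted curve of increased nuclear translocation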; also: potency is read from the fitted curve at half-maximal effect). The settings on record: U2OS GR-GFP nuclear translocation, laser cytometry, 2 h.
For test [3] the target is unchanged. The test is described as follows: GR-EFC Redistribution (AID 451; calls by dose curve; also: potency is read from the fitted curve at half-maximal effect). The settings on record: CHO-K1 GR-EFC translocation, beta-gal luminescence, 2 h. In outline: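 CHO-K1 cells stably expressing nuclear-localized β-gal enzyme acceptor and GR fused C-terminally to the enzyme donor fragment; ligand-driven nuclear translocation restores β-gal by complementation. Compounds titrated up to 46 uM final, 2 h at 37 °C; luminescence read.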

The target of test [4] is Mitogen-activated protein kinase 10 (Mus musculus) (UniProt Q61831). The experiment in a line: JNK3 AlphaScreen Assay (AID 530; active = well fitted curve in either direction with a large enough effect, not every such curve was filed as active;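 also: kinase came from lysate of stimulated human HepG2 cells; signal reports phosphorylation of biotinylated GST-cJun 1-79 at Ser73 with 10 µM ATP; % is scaled to controls: 0 for no effect and ±100 for the full control effect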). As to conditions: JNK3 lysate, c-Jun phosphorylation; series mostly up to 57.1 µM. The gist of the method:
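JNK3 came from HepG2 lysates pre-activated with IL-1beta and TNF-alpha and phosphorylated biotinylated GST-cJun (1-79) at 10 uM ATP, pH 7.6, room temperature. Compounds were titrated. AlphaScreen signal used anti-phospho-cJun (Ser73) antibody.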

The nature of test [5]: Cell Viability - N2a (AID 540).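 Also: plate controls were DMSO alone for no effect and tamoxifen control for full effect; nearly all actives have a fitted effect of over 45% in size.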 As to conditions: N2a mouse neuroblastoma cell viability; activity change, negative = cytotoxicity: at 92.2 µM (top of the series). The gist of the method: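 First, 1500 N2a cells per well incubate 5 hr at 37 °C; next, compounds are added and incubated 40 hr at 37 °C; finally CellTiter-Glo is added and luminescence read after 20 min, with AC50 derived by Hill modeling.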

A short description of test [6]: Cell Viability - NIH 3T3 (AID 541).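 Also: plate controls were DMSO alone for no effect and tamoxifen positive control for full effect; nearly all actives have a fitted effect of over 25% in size.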 The settings on record: NIH 3T3 cell viability, qHTS; activity change, negative = cytotoxicity: at 92.2 µM (top of the series). In outline: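 AC50 values reflect concentration-dependent loss of intracellular ATP in NIH 3T3 cells after 40 hr treatment in complete culture medium, quantified by luciferase-based luminescence.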
The nature of test [7]: Cell Viability - HUV-EC-C (AID 542). Also: nearly all actives have a fitted effect of over 35% in size. Also: potency is read from the fitted curve at half-maximal effect. As to activity change, negative = cytotoxicity: % is scaled to controls: 0 for no effect and ±100 for the full control effect. As to conditions: HUV-EC-C endothelial cell viability, qHTS; series mostly up to 92.2 µM. In outline: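 Decrease in cellular ATP, quantified by luciferase luminescence, reflects toxicity in normal human vascular endothelial HUV-EC-C cells given compound for 40 hr in complete culture medium. Values are AC50s from concentration-response curves.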

A short description of test [8]: Cell Viability - H-4-II-E (AID 543). Also: nearly all actives have a fitted effect of over 35% in size. Also: potency is read from the fitted curve at half-maximal effect. The settings on record: H-4-II-E rat hepatoma viability; series mostly up to 92.2 µM. The gist of the method: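 Here, cytotoxicity is measured in the rat hepatoma line H-4-II-E as loss of intracellular ATP after 40 hr compound treatment, detected by luciferase luminescence.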
Test [9] in a line: Cell Viability - SH-SY5Y (AID 544).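 Also: 0% = DMSO alone and -100% = 100 µM tamoxifen; nearly all actives have a fitted effect of over 55% in size.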 The settings on record: SH-SY5Y neuroblastoma cell viability; viability change, negative = cytotoxic: at 92.2 µM (top of the series). In outline:
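Cytotoxicity is scored as a concentration-dependent fall in intracellular ATP in human SH-SY5Y cells treated 40 hr in complete culture medium. Potency is expressed as AC50 from a Hill equation fit.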

Test [10] can be described thus: Cell Viability - Renal Proximal Tubule (AID 545).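 Also: 0% = DMSO only and -100% = 100 µM tamoxifen; nearly all actives have a fitted effect of over 40% in size.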 The settings on record: renal proximal tubule cells viability, primary cells of rat origin; activity change, negative = cytotoxicity: at 91.7 µM (top of the series). In outline:
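Rat renal proximal tubule primary cells, 1000/well, exposed to compounds for 40 hr at 37 °C in complete medium; cellular ATP read by CellTiter-Glo luminescence. AC50 from concentration-response fitted with standard Hill equation.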

The values that follow come from PubChem BioAssay (NCATS).

“And” between values parts separate entries of the source, which are not always exact repeats. Equal values may be shown once. A number with no mark means an inactive call. Results filed as inconclusive are left out. The source made the active and inactive calls. Unless noted, calls follow the shape of the dose curve; as a rule, active = well fitted curve in the direction sought with a large enough effect; inconclusive = small, poorly fitted or top-dose-only effect, or another doubt; inactive = no such curve, though single readings can be large; an effect the other way counts as inactive or inconclusive.

Sequence of Glucocorticoid receptor (Homo sapiens) (P04150 whole entry, looked up, the tested form may be a part): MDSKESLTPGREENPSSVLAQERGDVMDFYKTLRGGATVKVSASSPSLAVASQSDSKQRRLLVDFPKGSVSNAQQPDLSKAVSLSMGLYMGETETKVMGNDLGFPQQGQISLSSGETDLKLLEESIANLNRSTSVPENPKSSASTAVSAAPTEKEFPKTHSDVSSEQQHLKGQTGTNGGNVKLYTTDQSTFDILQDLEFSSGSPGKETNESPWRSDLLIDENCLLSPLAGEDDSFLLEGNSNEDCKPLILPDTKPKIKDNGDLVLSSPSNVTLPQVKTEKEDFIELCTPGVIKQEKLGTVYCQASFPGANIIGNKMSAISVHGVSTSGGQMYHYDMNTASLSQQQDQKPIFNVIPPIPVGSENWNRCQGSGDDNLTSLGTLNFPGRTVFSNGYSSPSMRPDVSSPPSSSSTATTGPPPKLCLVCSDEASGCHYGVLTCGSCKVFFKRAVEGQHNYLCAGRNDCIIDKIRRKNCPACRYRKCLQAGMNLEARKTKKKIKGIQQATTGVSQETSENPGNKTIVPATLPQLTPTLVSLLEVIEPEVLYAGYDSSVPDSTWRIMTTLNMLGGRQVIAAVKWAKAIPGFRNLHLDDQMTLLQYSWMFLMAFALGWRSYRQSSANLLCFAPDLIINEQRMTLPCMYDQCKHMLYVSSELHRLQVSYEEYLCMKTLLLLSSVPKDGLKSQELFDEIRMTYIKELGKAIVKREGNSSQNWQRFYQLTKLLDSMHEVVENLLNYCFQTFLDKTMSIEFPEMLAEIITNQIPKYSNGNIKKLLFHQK

For the compound `C[N+]1(C)CCC(OC(=O)C(c2ccccc2)c2ccccc2)CC1`, in test [1] (at 38 µM (top of the series)), the activity, negative = inhibition is 22.3%. In addition, the Potency in test [2] and in test [3] was above 46 µM throughout. In addition, the Potency entry in test [4] is “inactive”.

As for `O=C(Nc1ccccc1)c1cc([N+](=O)[O-])ccc1Cl`, the activity, negative = inhibition in [1] (at 38 µM (top of the series)) was -18.8%. For the same compound, the Potency in test [2] and in test [3] was above 46 µM throughout. Further, the Potency entry in test [4] is “inactive”.

Regarding `Cn1c(=O)c2[nH]c(-c3ccccc3)nc2n(C)c1=O`, the activity, negative = inhibition in test [1] (at 38 µM (top of the series)) is -0.0891%. Also, the Potency in test [2] and in test [3] was above 46 µM in each case. Also, the Potency result in [4] is “inactive”.

Take `NC(=O)C(=O)O`: the activity, negative = inhibition in test [1] (at 38 µM (top of the series)) is -1.18%. Further, the Potency in test [2] and in test [3] was above 46 µM in each case. Moreover, in test [4], the Potency entry is “inactive”.

For the compound `CC1(C)CCC=[N+]1[O-]`, the activity, negative = inhibition in test [1] (at 38 µM (top of the series)) is 4.29%. Moreover, the Potency in test [2] and in [3] was above 46 µM in each case. In addition, in test [4], the Potency entry was “inactive”.

Consider `N[C@H](CCCP(=O)(O)O)C(=O)O`, for which the activity, negative = inhibition in test [1] (at 38 µM (top of the series)) is 14.7%. Also, the Potency in test [2] and in [3] was above 46 µM each time. The Potency entry in test [4] is “inactive”.

Consider `Cc1c(N)c(=O)n(-c2ccccc2)n1C`, for which the activity, negative = inhibition in test [1] (at 17.2 µM (top of the series)) is 3.23%. Moreover, the Potency in [2] and in [3] was above 20.6 µM each time. Further, the Potency entry in [4] was “inactive”.

Turning to `CCCCN1CCC(n2c(=O)[nH]c3ccccc32)CC1`, the Potency in test [2] and in test [3] was above 46 µM in each case.

For the compound `NC[C@@H]1O[C@H](C23CC4CC(CC(C4)C2)C3)Cc2c1ccc(O)c2O`, in test [1] (at 38 µM (top of the series)), the activity, negative = inhibition is 0.327%. In addition, the Potency in test [2] and in test [3] was above 46 µM each time. In addition, the Potency result in test [4] is “inactive”.

Turning to `CC(=O)SCC[N+](C)(C)C`, the activity, negative = inhibition in test [1] (at 38 µM (top of the series)) is 1.77%. Also, the Potency in test [2] and in test [3] was above 46 µM throughout. The Potency result in test [4] was “inactive”.

Take `Nc1ccc(O)c(C(=O)O)c1`: the activity, negative = inhibition in [1] (at 17.2 µM (top of the series)) is -23.9%. The Potency in [2] and in test [3] was above 20.6 µM in each case. Besides, the Potency entry in test [4], in [5], in test [6], in test [7], in test [8] and in test [9] was “inactive” throughout. In test [10], the activity change, negative = cytotoxicity was 10.5%.

Turning to `COc1cc2c(CCNC(C)=O)c[nH]c2cc1Cl`, the activity, negative = inhibition in test [1] (at 38 µM (top of the series)) is -15.8%. Moreover, the Potency in test [2] and in test [3] was above 46 µM in each case. Further, the Potency entry in [4] was “inactive”.

Take `c1ccc2sc(SSc3nc4ccccc4s3)nc2c1`: the Potency entry in test [4], in test [5], in [6], in [7], in test [8] and in test [9] was “inactive” throughout. Also, the activity change, negative = cytotoxicity in test [10] was -1.46%.

Regarding `Cn1cc(C2=C(c3ccc(Cl)cc3Cl)C(=O)NC2=O)c2ccccc21`, the Potency in [2] and in [3] was above 46 µM each time. The Potency result in test [4] was “inactive”.

With `N=C1N=C(N)c2cc3ccccc3cc21`, in [4], the Potency entry was “inactive”. Moreover, the activity change, negative = cytotoxicity is -112% (active) in test [5], -134% (active) in test [6] and -85.8% (active) in test [10]. Further, the Potency in test [7] was 50.1 µM (active); in test [8], 31.6 µM (active). Besides, in test [9], the viability change, negative = cytotoxic was -99% (active).

As to `COc1ccccc1CNCCCCCCNCCCCCCCCNCCCCCCNCc1ccccc1OC`, the Potency in test [2] and in test [3] was above 46 µM in each case. The Potency entry in [4] was “inactive”.

`CN1CCC[C@H]1c1cccnc1`: the Potency result in test [4], in [5], in test [6], in test [7], in test [8] and in [9] was “inactive” throughout. Further, the activity change, negative = cytotoxicity in test [10] is 3.04%.

As to `CCCCCCCCCCCCCCCCCC(=O)O`, the Potency result in test [4], in test [5], in [6], in [7], in test [8] and in test [9] was “inactive” in each case. For the same compound, the activity change, negative = cytotoxicity in [10] was -6.5%.

On to `COc1cc(OC)c(/C=C2/C(=O)Nc3ccccc32)c(OC)c1`, for which the Potency in [2] and in test [3] was above 46 µM each time. The Potency result in [4] was “inactive”.

Turning to `NCCO`, the Potency entry in test [5], in test [6], in test [7] and in test [8] was “inactive” each time. The activity change, negative = cytotoxicity in test [10] was -3.73%.

Turning to `CCCOC(=O)c1ccc(O)cc1`, the Potency result in test [4], in test [5], in test [6], in [7], in test [8] and in test [9] was “inactive” throughout. For the same compound, in test [10], the activity change, negative = cytotoxicity is -13.5% and -15.2%.

Consider `CN(C)CCC(c1ccc(Cl)cc1)c1ccccn1` (stereo not given), for which the Potency result in [4], in test [5], in [6], in test [7], in test [8] and in test [9] was “inactive” in each case. Moreover, the activity change, negative = cytotoxicity in [10] was -6.06%.

Consider `Nc1nc2ccc([N+](=O)[O-])cc2s1`, for which the Potency result in test [4] and in test [7] was “inactive” in each case.
